Source: PubChem BioAssay (NCI)
This is part of a sample that, as a whole, favours compounds with a hit. Of some 79,000 tested, about 15% had one in any assay. Calls of active or inactive are those of the source. No stated cut-off is given here; in the data, active means growth inhibition above about 70%; inactive means the rest.

What was measured:
[1] = NCI Yeast Anticancer Drug Screen. Data for the rad50 strain (AID 155);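 further: 0% = growth of vehicle-only cultures of the same strain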; conditions: S. cerevisiae rad50 strain growth inhibition, stronger effect = higher value
Procedure, shortened: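 Growth of the mutant yeast was measured after compound exposure and referenced to vehicle-treated cultures.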

[2] = NCI Yeast Anticancer Drug Screen. Data for the mec2-1 strain (AID 157); conditions: S. cerevisiae mec2-1 strain, stronger effect = higher value
Procedure, shortened: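 Test agents were screened against the mec2-1 yeast strain, with defined DNA repair or cell cycle alteration. Growth was scored as inhibition against vehicle-only controls.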

[3] = NCI Yeast Anticancer Drug Screen. Data for the sgs1 mgt1 strain (AID 161);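 further: 0% = growth of cultures given vehicle only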; conditions: S. cerevisiae sgs1 mgt1 strain, stronger effect = higher value
Procedure, shortened: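 Read-out: growth inhibition vs vehicle controls. Cells: mutant yeast strain deficient in DNA damage repair.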

[4] = NCI Yeast Anticancer Drug Screen. Data for the cln2 rad14 strain (AID 165);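 further: 0% = growth equal to vehicle treated cultures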; conditions: S. cerevisiae cln2 rad14 strain, stronger effect = higher value
Procedure, shortened: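 Growth of compound-exposed yeast (cln2 rad14 genotype) measured and expressed as inhibition relative to vehicle.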

[5] = NCI Yeast Anticancer Drug Screen. Data for the bub3 strain (AID 167); conditions: S. cerevisiae bub3 mutant strain, stronger effect = higher value
Procedure, shortened: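 Whole-cell yeast assay. The mutant strain was incubated with compounds, and growth inhibition was determined by comparison with vehicle-treated cells.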

[6] = NCI Yeast Anticancer Drug Screen. Data for the mlh1 rad18 strain (AID 175); conditions: S. cerevisiae mlh1 rad18 strain growth inhibition, stronger effect = higher value
Procedure, shortened: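 In this whole-cell yeast screen, a strain with altered DNA damage repair is challenged with compound, and its growth is measured against matched vehicle-treated controls.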

[7] = at 5.0 µM (retest, dose inferred, filed as 0.5)
[8] = at 50.0 µM (retest, dose inferred, filed as 5.0)

Measured: growth inhibition

O=C(/C=C/c1cccc(Cl)c1)c1ccccc1
inactive: [1]; [7] 16% | [2]; [7] -9% | [3]; [7] 7% | [4]; [7] 5% | [4]; [8] 52% | [4]; at 50.0 µM 12.9% | [5]; [7] -30% | [6]; [7] 10%
active: [1]; [8] 98% | [1]; at 50.0 µM 95.7% | [2]; [8] 99% | [2]; at 50.0 µM 95.5% | [3]; [8] 99% | [3]; at 50.0 µM 98% | [5]; [8] 98% | [5]; at 50.0 µM 95.2% | [6]; [8] 96% | [6]; at 50.0 µM 99.4%

CCCCCCN(CCCCCC)CC(O)c1cc(-c2ccccc2)nc2c(O)cccc12 (configuration not stated)
inactive: [1]; [7] 4% | [1]; [8] 56% | [1]; at 50.0 µM 23.7% | [2]; [7] 7% | [2]; at 50.0 µM 22.6% | [3]; [7] -118% | [4]; [7] 4% | [4]; [8] 42% | [4]; at 50.0 µM 8.2% | [5]; [7] 8% | [5]; at 50.0 µM 40% | [6]; [7] 30% | [6]; at 50.0 µM 33.5%
active: [2]; [8] 73% | [3]; [8] 95% | [3]; at 50.0 µM 93.8% | [5]; [8] 92% | [6]; [8] 87%

O=C1SCCN1/N=C/c1ccc([N+](=O)[O-])o1
active: [1]; [8] 85% | [1]; at 50.0 µM 85.8% | [2]; [8] 82% | [3]; [8] 92% | [3]; at 50.0 µM 93.3% | [5]; [8] 80% | [6]; [8] 94% | [6]; at 50.0 µM 92%
inactive: [1]; [7] 30% | [2]; [7] 13% | [2]; at 50.0 µM 65.3% | [3]; [7] 34% | [4]; [7] 2% | [4]; [8] 68% | [4]; at 50.0 µM 50.7% | [5]; [7] 10% | [5]; at 50.0 µM 64.6% | [6]; [7] 51%

CN(C)c1ccc(/C=C(\C#N)c2c(F)cccc2F)cc1
inactive: [1]; [7] 4% | [1]; [8] -2% | [1]; at 50.0 µM 6.05% | [2]; [7] 3% | [2]; [8] 2% | [2]; at 50.0 µM -10.8% | [3]; [7] 4% | [3]; [8] 1% | [3]; at 50.0 µM 17.9% | [4]; [7] 3% | [4]; [8] -3% | [4]; at 50.0 µM 41.8% | [5]; [7] 3% | [5]; [8] -2% | [5]; at 50.0 µM 13.3% | [6]; [7] 1% | [6]; [8] -1% | [6]; at 50.0 µM 0.45%
